Assay results: PubChem BioAssay (NCATS)
Results filed as inconclusive are left out. A call without a number means that no potency is given here. Calls of active or inactive are those of the source. The call rests on the fitted dose curve; in most records, active means well fitted curve in the direction sought with a large enough effect; inconclusive means small, poorly fitted or top-dose-only effect, or another doubt; inactive means no such curve, though single readings can be large; an effect the other way counts as inactive or inconclusive. Where a SMILES comes first, the peptide text is derived from it. The star is where a group is joined. AFC = O=c1cc(C(F)(F)F)c2ccc(N*)cc2o1

Legend:
[1] = P-glycoprotein substrates identified in KB-3-1 adenocarcinoma cell line, qHTS therapeutic library screen (AID 1346986); further: nearly all actives have a fitted effect of over 60% in size;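 further: potency is for cytotoxicity meaning loss of cell viability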
Procedure, shortened: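 KB-3-1 parental and colchicine-selected P-gp-overexpressing KB-8-5-11 cells (colchicine omitted during assay), 500 cells/well, dosed in dose-response for 72 h at 37 °C; CellTiter-Glo luminescence. Cytotoxic: curve class -1.1 to -2.4, max response >50%, AC50 < 10 uM.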

[2] = P-glycoprotein substrates identified in KB-8-5-11 adenocarcinoma cell line, qHTS therapeutic library screen (AID 1346987); further: nearly all actives have a fitted effect of over 65% in size; on activity change, negative = cytotoxicity: series mostly up to about 44 µM
Procedure, shortened: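 KB-8-5-11, a colchicine-selected P-gp-overexpressing KB-3-1 subline, was grown without colchicine for the assay. Cells were seeded at 500 cells/well, dosed in concentration-response and incubated 72 h at 37 degree C, 5% CO2. Viability was read by CellTiter-Glo luminescence.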
Potency means the concentration at half of the fitted maximal effect.

Structure (SMILES) | Potency [1] | Potency [2] | outcome [1] | activity change, negative = cytotoxicity [2]
C[C@H](NC(c1cccc(C[P+](=O)O)c1)[C@H](C)O)c1ccc(Cl)c(Cl)c1 (some centres undefined) | inactive | inactive | – | –
COC(=O)C1=CO[C@@H](O[C@@H]2O[C@H](CO)[C@@H](O)[C@H](O)[C@H]2O)[C@H]2[C@@H]1C=C[C@@]21C=C([C@H](C)O)C(=O)O1 | inactive | inactive | – | –
CC(=O)N[C@@H](Cc1c[nH]c2ccccc12)C(=O)N[C@@H](CCC(=O)O)C(=O)N[C@@H](Cc1cnc[nH]1)C(=O)N[C@@H](CC(=O)O)C(=O)Nc1ccc2c(C(F)(F)F)cc(=O)oc2c1 (Ac-WEHD-{AFC}) | inactive | inactive | – | –
CC1=C(C(=O)O)/C(=C\CO[C@@H]2O[C@H](CO)[C@@H](O)[C@H](O)[C@H]2O)C(OC(=O)/C=C\c2ccc(O)cc2)C1 (some centres undefined) | inactive | inactive | – | –
C=C(C)C(=O)O[C@H]1C[C@@](C)(O)C(=O)CC(O)/C(C)=C\[C@H]2OC(=O)C(=C)[C@H]12 (some centres undefined) | inactive | inactive | – | –
C=C1C[C@]23C[C@H]1CC[C@H]2C1=C[C@H]2OC(=O)[C@@](C)([C@H]1[C@@H]3C(=O)O)[C@H]2O | inactive | inactive | – | –
CC1OC(OC2C(C)OC(OC3C(OC(=O)C45CCC(C)(C)CC4C4=CCC6C7(C)CCC(OC8OC(C(=O)O)C(O)C(O)C8OC8OC(CO)C(O)C(OC9OC(C)C(O)C(O)C9O)C8O)C(C)(CO)C7CCC6(C)C4(C)CC5)OC(CO)C(O)C3O)C(O)C2O)C(O)C(O)C1O (centres undefined) | – | – | inactive [at 9.29 µM] | 1.71% [at 9.29 µM] (inactive)
COc1cc2ncnc(Nc3cccc(Cl)c3F)c2cc1OC(=O)N1CCN(C)C[C@H]1C | inactive | inactive | – | –
CC1=C2C(O)C(=O)OC(c3ccoc3)C2(C)CCC1O (centres undefined) | inactive | inactive | – | –
Cn1c(=O)n(-c2ccc(C(C)(C)C#N)cc2)c2c3cc(C#Cc4cccnc4)ccc3ncc21 | 126 nM (active) | 89.3 nM (active) | – | –
N#C[C@@H]1CCCN1C(=O)CNC12CC3CC(CC(O)(C3)C1)C2 | inactive | inactive | – | –
C=C(C(=O)O)C1CCC2(C)CCC(O)C(=C)C2C1 (centres undefined) | inactive | inactive | – | –
CC/C=C\CCO[C@@H]1O[C@H](CO[C@@H]2OC[C@H](O)[C@H](O)[C@H]2O)[C@@H](O)[C@H](O)[C@H]1O | inactive | inactive | – | –
CC(C)CC1NC(=O)C(C)NC(=O)C(CC(C)C)OC(=O)CCCNC1=O (centres undefined) | inactive | inactive | – | –
CC(=O)OC1/C(C)=C/C(=O)C(OC(C)=O)C(C)(C)/C=C/C(C)C(=O)C2(OC(C)=O)CC(C)C(OC(=O)c3ccccc3)C12 (centres undefined) | inactive | inactive | – | –
O=C(NCC(O)CO)c1ccncc1Nc1ccc(I)cc1F (centres undefined) | inactive | inactive | – | –
C[C@H]1C(=O)N2c3ccccc3[C@@]3(O)C[C@@H]4C(=O)N[C@](C)(c5nc6ccccc6c(=O)n54)N1[C@@H]23 | inactive | inactive | – | –
C=C1C(=O)OC2CC(C)=C(C(C)CCCO)C(O)C12 (centres undefined) | inactive | inactive | – | –
O=C1NC(Cc2c[nH]c3ccccc23)C(=O)NC1Cc1c[nH]c2ccccc12 (centres undefined) | inactive | inactive | – | –
O=C(O[C@H]1[C@@H]2C=CO[C@@H](O[C@@H]3O[C@H](CO)[C@@H](O)[C@H](O)[C@H]3O)[C@@H]2[C@@]2(CO)O[C@@H]12)c1ccccc1 | inactive | inactive | – | –
CC(=O)OC1C[C@@]2(C)[C@@H](CC[C@@H](C)[C@]23Cc2c(O)cc4c(c2O3)CNC4=O)C(C)(C)[C@@H]1O (some centres undefined) | inactive | inactive | – | –

Structure (SMILES) | Potency [1] | Potency [2] | outcome [1] | activity change, negative = cytotoxicity [2]
C=C1C[C@]23C[C@H]1CC[C@H]2[C@@]1(C)CCC[C@@]2(C)C(=O)O[C@@H]([C@@H]3O)[C@@H]12 | inactive | inactive | – | –
C[C@H](CCC(=O)O)[C@H]1CC[C@H]2[C@@H]3C[C@H](O)[C@@H]4C[C@H](O)CC[C@]4(C)[C@H]3CC[C@]12C | inactive | inactive | – | –
CC1=CC2C(CC1OC1OC(CO)C(O)C(O)C1O)C(C)CC(=O)C2C(C)C (centres undefined) | inactive | inactive | – | –
COc1cc(N2CCOCC2)ccc1Nc1ncc(Cl)c(Nc2ccccc2NS(C)(=O)=O)n1 | 2060 nM (active) | 1640 nM (active) | – | –
CC(C)=CCC(O)/C(C)=C/CO[C@@H]1O[C@H](CO)[C@@H](O)[C@H](O)[C@H]1O (some centres undefined) | inactive | inactive | – | –
O=C1NC2CCc3nc4ccccc4c(=O)n3C2=Nc2ccccc21 (centres undefined) | inactive | inactive | – | –
CCCOc1ccc(-c2nc(OC)c3ccccc3n2)cc1 | inactive | inactive | – | –
CC(=O)C1=CCC2C3CCC4CC(O[C@@H]5O[C@H](CO)[C@@H](O[C@@H]6O[C@@H](C)[C@H](O)[C@@H](O)[C@H]6O)[C@H](O)[C@H]5O[C@@H]5O[C@H](CO)[C@@H](O)[C@H](O)[C@H]5O)CCC4(C)C3CCC12C (some centres undefined) | inactive | inactive | – | –
CC1CC(C(O)C(C)(C)O)OC2CC3(C)C4(C)CCC5C(C)(C)C(=O)CCC5(C)C4CCC3(O)C12O (centres undefined) | inactive | inactive | – | –
CC(=O)O[C@]1(C(C)=O)CC[C@H]2[C@@H]3C[C@H](C)C4=CC(=O)C=C[C@]4(C)[C@@]3(F)[C@@H](O)C[C@@]21C | inactive | inactive | – | –
CC1=C(C(=O)OCc2ccccc2)C(c2ccc(-c3ccccc3)cc2)NC(=O)N1CCCCCC(=O)O (centres undefined) | inactive | inactive | – | –
CC(=O)OC1CC2C3(C)CCC(OC(=O)CC(=O)O)C(C)(C)C3CCC2(C)C2(C)CCC(C3(C)CCC(=O)O3)C12 (centres undefined) | inactive | inactive | – | –
COC(=O)c1cc(OC)cc(OC)c1C(=O)c1c(OC)cc2c(c1O)C1CCCC(C)(O2)O1 (centres undefined) | inactive | inactive | – | –
CC(=O)CC1CCC(C(C)C(=O)OCC(O)CO)O1 (centres undefined) | inactive | inactive | – | –
COc1c2c(c(CO)c3c1C(=O)OC3)OC1(C)CCC3(O)C(C)(C)OC(=O)CCC3(C)C1C2 (centres undefined) | inactive | inactive | – | –
CCCCNc1ncc2c(-c3ccc(F)cc3)nn(CC3CCC(N)CC3)c2n1 (centres undefined) | 2000 nM (active) | 1780 nM (active) | – | –
Cc1cc(=O)oc2c(C=O)c(O)ccc12 | inactive | inactive | – | –
COc1c2c(c(C)c3c1C(=O)OC3)O[C@@]1(C)CC(O)C(C(C)(C)O)[C@](C)(CCC(=O)O)[C@H]1C2 (some centres undefined) | inactive | inactive | – | –
COc1cc(O)c2c(c1)C1=CC(O)C(O)CC1(C)OC2=O (centres undefined) | inactive | inactive | – | –
O=C(NOCC(O)CO)c1ccc(F)c(F)c1Nc1ccc(I)cc1F (centres undefined) | inactive | inactive | – | –
[N-]=[N+]=N[C@]1(CO)O[C@@H](n2ccc(=O)[nH]c2=O)[C@@H](O)[C@@H]1O | inactive | inactive | – | –

Structure (SMILES) | Potency [1] | Potency [2] | outcome [1] | activity change, negative = cytotoxicity [2]
C[C@H]1CC[C@@H]2N(C1)C[C@@H]1[C@H]([C@@H](O)[C@H](O)[C@]3(O)[C@H]1C[C@@]14OC5(O)[C@@H](C[C@@H](O)[C@@H]31)[C@]4(C)CC[C@@H]5O)[C@]2(C)O | inactive | inactive | – | –
CC1(C)C=CN2C(=O)C3=CCCN3C(=O)[C@@H]2C[C@@]12Nc1ccccc1C2=O | inactive | inactive | – | –
COc1cc2c(c(OC)c1CC=C(C)C)C[C@H](c1ccc(O)cc1O)CO2 | inactive | inactive | – | –
COc1cc(/C=C/C=O)cc(OC)c1O[C@@H]1O[C@H](CO)[C@@H](O)[C@H](O)[C@H]1O | inactive | inactive | – | –
CN[C@@H]1[C@H](O[C@H]2[C@H](O[C@@H]3[C@@H](O)[C@H](O)[C@@H](N=C(N)N)[C@H](O)[C@H]3N=C(N)N)O[C@@H](C)[C@]2(O)C=O)O[C@@H](CO)[C@H](O)[C@H]1O | inactive | inactive | – | –
CC(=O)OC1C(O)C2C(C)C3=CC(=O)OC3(O)CC2C2(C)CCCC(C)(CO)C12 (centres undefined) | inactive | inactive | – | –
C[C@@H]1O[C@@H](OC[C@H]2O[C@@H](OC(CCCCc3ccc(O)cc3)CCc3ccc(O)cc3)[C@H](O)[C@@H](O)[C@@H]2O)[C@H](O)[C@H](O)[C@H]1O (some centres undefined) | inactive | inactive | – | –
C[C@@H]1N[C@H]2N(C1=O)c1ccccc1[C@@]2(O)C[C@@H]1C(=O)N[C@@H](C)c2nc3ccccc3c(=O)n21 | inactive | inactive | – | –
C/C1=C\CC[C@H](C)CCO[C@@H]2O[C@H](CO[C@@H]3OC[C@](O)(COC1=O)[C@H]3O)[C@@H](O)[C@H](O)[C@H]2O | inactive | inactive | – | –
CC(CO)C1CCC2(C)CC3C(CO)CC(O)C3C(C)(O)C/C=C/12 (centres undefined) | inactive | inactive | – | –
COc1nc2sc(C(=O)NC3CC3)c(N)c2c(C)c1Cl | inactive | inactive | – | –
CC1CC(O)C2(OC1=O)OC1C(O)C3C4CCC5CC(OC6OC(CO)C(O)C(O)C6OC6OC(C)C(O)C(O)C6O)CCC5(C)C4CCC3(C)C1C2C (centres undefined) | inactive | inactive | – | –
C=C1CC[C@@H]2[C@](C)(CO[C@@H]3O[C@H](CO)[C@@H](O)[C@H](O)[C@H]3O)[C@H](O)CC[C@@]2(C)[C@@H]1C/C=C1/C(=O)OC[C@H]1O | inactive | inactive | – | –
Cn1cc(-c2ccc3nnc(Sc4ccc5nn(C)cc5c4)n3n2)cn1 | inactive | inactive | – | –
CC1OC(OC2C(O)C(OC3CCC4(C)C(CCC5(C)C4CC=C4C6CC(C)(COC7OC(CO)C(O)C(O)C7O)CC(O)C6(C)CCC45C)C3(C)C)OC(C(=O)O)C2O)C(O)C(O)C1OC1OCC(O)C(O)C1O (centres undefined) | – | – | inactive [at 9.29 µM] | 1.43% [at 9.29 µM] (inactive)
CC(C(O)/C=C/C(C)(C)O)C1CCC2(C)C3C(=O)C=C4C(CCC(O)C4(C)C)C3(C)CCC12C (centres undefined) | inactive | inactive | – | –
C/C1=C\CCC(C)CCO[C@@H]2O[C@H](CO[C@@H]3OC[C@H](O)[C@H](O)[C@H]3OC1=O)[C@@H](O)[C@H](O)[C@H]2O (some centres undefined) | inactive | inactive | – | –
CNC12CC3C[C@@](C)(C1)C[C@](C)(C3)C2 | inactive | inactive | – | –
CC(C)c1ccc(CO)cc1O[C@@H]1O[C@H](CO)[C@@H](O)[C@H](O)[C@H]1O | inactive | inactive | – | –
C=C(C(=O)O)[C@H]1C[C@]2(C)[C@@H](O)CC[C@]23O[C@H]1C[C@@H]3C | inactive | inactive | – | –
